Screening data (PubChem)
FBW7 act: human FBW7 E3 ligase activation, primary screen; Q969H0; AlphaScreen FBW7–phospho-cyclin E peptide binding, activator screen; 650,000 compounds, 0.13% hits; normalized activity (activation), % at 26.1 µM; in the data active = normalized activity above about 1.9%;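 also: purified mutant Fbw7 with reduced substrate affinity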
MITF primary: inhibitors of human MITF; AID 1259374; AlphaScreen MITF homodimerization, bead proximity signal; 650,000 compounds, 0.91% hits; inhibition, % at 2.6 µM; O75030; in the data active = inhibition above about 50%;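 also: 0% = vehicle wells with protein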
GPR151 ag: human GPR151 activation; PathHunter beta-arrestin GPR151 cells, luminescence; activation, % at 11.2 µM; 650,000 compounds, 1% hits; AID 1508602; in the data active = activation above about 4.9%;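 also: 0% = median of compound wells and 100% = cells with positive control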
Target sequence (Q8TDV0 whole entry, looked up): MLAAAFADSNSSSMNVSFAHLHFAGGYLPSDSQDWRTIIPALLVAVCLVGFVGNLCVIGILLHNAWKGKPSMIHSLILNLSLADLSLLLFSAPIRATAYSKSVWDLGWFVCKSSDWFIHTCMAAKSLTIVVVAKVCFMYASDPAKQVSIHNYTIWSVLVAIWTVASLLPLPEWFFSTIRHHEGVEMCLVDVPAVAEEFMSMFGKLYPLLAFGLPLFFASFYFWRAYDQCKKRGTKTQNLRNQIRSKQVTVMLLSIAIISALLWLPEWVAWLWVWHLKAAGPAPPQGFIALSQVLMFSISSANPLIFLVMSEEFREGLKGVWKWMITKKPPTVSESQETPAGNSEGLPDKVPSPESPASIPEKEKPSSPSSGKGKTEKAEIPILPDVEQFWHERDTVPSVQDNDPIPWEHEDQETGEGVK
TEAD-YAP inh: TEAD-YAP interaction inhibition; HEK-TIYL cells, TEAD-Gal4/YAP UAS-luciferase luminescence; inhibition, % at 9.12 µM; 640,000 compounds, 1.4% hits; AID 1259422; in the data active = inhibition above about 32%;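 also: 0% = median of test compound wells and 100% = reference inhibitor wells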
An asterisk follows results filed as active; ! = repeats disagree. A selection: hits, their analogues and other compounds. The true share with any hit is near 3.5%.

SMILES	FBW7 act	MITF primary	GPR151 ag	TEAD-YAP inh
COC(=O)c1ccc2nc(Nc3nc4ccc(OC)cc4s3)sc2c1	0	-3	1	49*
O=c1oc2cc(O)ccc2cc1-c1ccc(Cl)cc1	1	-17	-12	42*
COc1ccc(NC(=O)c2ccccn2)cc1	0	-7	-6	51*
O=C1N[C@@H](Cc2ccc(Cl)cc2)C(=O)N2C[C@@H](NCc3cccc(F)c3)C[C@@H]12	0	0	2	4
CCOC(=O)C1=C(C)OC(N)=C(C#N)C1c1cccs1 (stereo not drawn)	0	6	-2	-3
CCOc1c(Cl)cc(C(=O)NC(C)(C)C)cc1Cl	0	-5	1	5
Oc1c(C(c2ccc(C(F)(F)F)cc2)N2CCOCC2)ccc2cccnc12 (stereo not drawn)	0	17	1	82*
CCN(CC)Cc1c(C(=O)N/N=C/c2ccc(O)c([N+](=O)[O-])c2)nnn1-c1nonc1N	0	75*	-1	12
O=C(NCCc1ccccc1)c1ccc(OC2CCN(C(=O)c3ccsc3)CC2)cc1	0	8	-1	1
CCN1/C(=C/c2ccc3cc(C)ccc3[n+]2C)Sc2ccccc21	0	23	2	76*
Cc1ccc(N2CCN(C(=O)Cc3nn(C)c(=O)c4ccccc34)CC2C)cc1 (stereo not drawn)	0	5	0	38*
CCCOC(=O)c1ccc(NC(=O)c2cc(-c3ccccc3Cl)nc3ccccc23)cc1	0	-5	0	28
OCCN1CCN(C(c2cccs2)c2ccc3cccnc3c2O)CC1 (stereo not drawn)	0	26	1	87*
Cc1ccc2c(c1)N(CCC(=O)O)C(=O)C(C)O2 (stereo not drawn)	0	3	1	12
Cc1ccc(C(=O)N/N=C/c2ccc([N+](=O)[O-])o2)cc1	0	-1	1	40*
CCN1/C(=C/C=C/c2oc3ccc4ccccc4c3[n+]2CC)Oc2ccc3ccccc3c21	0	-8	2	78*
O=C(Nc1ccc2c(c1)CN(C(=O)C1CCOC1)CC2)c1ccccc1Cl (stereo not drawn)	0	8	0	51*
Fc1cccc(-c2nc3cccnc3nc2-c2cccc(F)c2)c1	0	2	-1	13
COc1ccc(C(=O)N2CCN(Cc3cc(OC)c(O)c(OC)c3)CC2)cc1	0	26	-1	5
NC(=O)CSc1nnc2n(CC(=O)NC3CCCCC3)c3ccccc3n12	0	-1	0	-7
CCOC(=O)c1c(NC(=O)CCN2CCOCC2)sc2c1CCC(C)C2 (stereo not drawn)	0	15	4	-1
O=C(Nc1ccc(Br)cn1)c1ccccc1O	0	6	-1	-46
Cc1c(C(=O)Nc2ccccc2F)sc2nc(-c3cccc([N+](=O)[O-])c3)cn12	0	2	-1	3
COc1ccc(-c2nnc(SCC(=O)Nc3ccc(N)cc3)n2-c2ccccc2)cc1	6.5*	-92	0	-2
CC1Sc2cc(S(=O)(=O)N3CCCCCC3)ccc2NC1=O (stereo not drawn)	0	8	1	-3
SMILES	FBW7 act	MITF primary	GPR151 ag	TEAD-YAP inh
Nc1oncc1-c1ccc(NC(=O)C2COc3ccc(F)cc3C2)cc1 (stereo not drawn)	0	21	-1	50*
COc1ccccc1CN1C(=O)C(C)Oc2ccc(C(F)(F)F)cc21 (stereo not drawn)	0	-2	2	4
COc1ccc(C2C(C#N)=C(N)Oc3n[nH]c(C)c32)cc1OCc1ccc(C(=O)OCC(C)C)cc1 (stereo not drawn)	0	17	-1	-6
CSc1nnc(NC(=O)c2ccc(F)cc2)s1	0	-17	-8	-35
COCCOC(=O)C1=C(C)NC2=C(C(=O)CC(c3cccs3)C2)C1c1ccc(F)cc1 (stereo not drawn)	0	1	0	36*!
Cn1cc(-c2ccc3cnc(Nc4ccc(-n5cnc(N6CCOCC6)n5)cc4)nc3c2Cl)cn1	0	6	0	56*
Cn1c(-c2ccccc2)cn2cc(-c3ccc(F)cc3)nc12	0	6	-5	97*
COC(=O)c1c(C)oc2ccc(NS(=O)(=O)c3ccc(OC)cc3)cc12	0	-22	0	72*
CCOc1ccccc1NC(=O)c1cnc(N2CCN(c3ccccn3)CC2)c2ccccc12	0	8	1	55*
CN(C)c1ncn(-c2ccc(Nc3nccc(-c4cncc(N5CCOCC5)c4)n3)cc2)n1	0	-5	0	63*
O=C1ON=C(c2ccccc2)/C1=C\c1ccc(O)cc1	0	59*	0	-13
CC(=O)Nc1ccc(Nc2nc(-c3ccc(C(N)=O)cc3)nc3c2ncn3C(C)C)cc1	0	2	0	28
CCCCNC(=O)c1sc(=S)n(-c2ccccc2)c1N	0	10	1	-11
Oc1cccc(-c2cnn3c(NCCc4cccnc4)ccnc23)c1	0	7	0	89*
CCOc1ncccc1C(=O)Oc1ccc(C(=O)OC)cc1OC	0	-1	0	-5
CCc1c(C)nc2ncnn2c1NCCc1ccc(OC)cc1	0	-1	0	66*
C=CCNC(=O)/C(=C/c1ccc(OC(C)=O)c(OC)c1)NC(=O)c1ccccc1	1	9	0	3
COc1ccc(C2CC(=O)c3c([nH]c(C(=O)OCCOC(C)C)c3C)C2)cc1OC (stereo not drawn)	0	10	1	32*
CC1=CC(C)(C)N2C(=O)C(=O)c3cc(OC(=O)COc4ccccc4)cc1c32	0	10	-1	62*
O=C(NCc1cccnc1)c1cnc(N2CCN(c3ccccn3)CC2)c2ccccc12	0	-8	0	39*
Cc1ccc2nc(C)c(C(=O)NCC(F)(F)F)n2c1	1.9*	18	0	0
CC(Sc1nnc(N)s1)C(=O)Nc1nccs1 (stereo not drawn)	0	8	2	-10
O=C(NCC(O)C(=O)N1CCOCC1)c1cc(Nc2ccc3[nH]ncc3c2)ccn1 (stereo not drawn)	0	0	-1	4
Cc1nc(NC2CC2)c2nnn(Cc3ccccc3Cl)c2n1	0	7	0	-8
CCOc1ccccc1/C=C1\N=C(c2ccc(C)cc2)OC1=O	0	12	0	-6
SMILES	FBW7 act	MITF primary	GPR151 ag	TEAD-YAP inh
CCOc1ccc(-c2cn3ccsc3n2)cc1	0	12	-2	43*
Cc1ccc2[nH]c(=O)c3cc(C(=O)N4CCN(C)CC4)sc3c2c1	0	-1	0	0
COc1ccc(S(=O)(=O)NCc2ccncc2)cc1	0	10	1	43*
CCC(C)C(NC(=O)C(NC(=O)C(CCC(=O)OCc1ccccc1)NC(=O)OC(C)(C)C)C(C)CC)C(N)=O (stereo not drawn)	0	-6	0	-10
Oc1ccc(CCNc2nc(Nc3ccc(N4CCOCC4)cc3)nc3c2ncn3-c2ccsc2)cc1	0	19	-2	42*
CCOC(=O)N1CCc2c(sc(NC(=O)c3cccc(Br)c3)c2C#N)C1	0	-13	0	42*
O=[N+]([O-])c1ccc(S(=O)(=O)N2CCN(Cc3ccccc3)CC2)cc1	0	45	1	3
c1ccc(Nc2ncn(-c3ccnc(Nc4ccc(N5CCOCC5)cc4)c3)n2)cc1	0	5	0	37*
O=C(COC(=O)c1ccc(N2C(=O)c3ccc(Br)cc3C2=O)cc1)c1ccccc1	0	11	1	-13
CCOC(=O)c1[nH]c(C)c(C(=O)OCC(=O)Nc2sccc2C(N)=O)c1C	0	-6	2	32*
